A short description of experiment [1]: inhibitors of TNFa-induced NFkB p65 translocation, primary screen, imaging, HUVEC, MLSMR starter and 10KST1 sets (AID 438;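 active means inhibition above 20% together with a positive visual image hit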;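 further: compound added about 3h40 before a 20 min TNFalpha stimulation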;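 on inhibition: signal is the nuclear over cytoplasmic p65 intensity ratio per well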). To be noted: HUVEC TNFa-induced p65 nuclear translocation; cell count: measured here: nuclei count (cytotoxicity indicator), at 2.08 µM; inhibition: at 2 µM, stronger effect = higher value, 0% TNFa-plus-vehicle, 100% no-TNFa wells.
Experiment [2] is described as follows: reduction of polyQ htt aggregates in cells – imaging, exon1htt(103Q)mCFP cells, high-content imaging, primary screen (AID 483;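 active means visual image review flags a hit and inhibition of aggregation exceeds 20%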;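 further: compound exposure lasted 3 days before fixation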;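 on nuclei count: percent of the per-plate median nuclei count of sample wells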). To be noted: exon1htt(103Q)mCFP cell line, aggregate imaging, at 2 µM; inhibition of aggregation: stronger effect = higher value; nuclei count: measured here: cell count, toxicity.
The nature of experiment [3]: endothelial E-selectin expression blockers – imaging, HUVEC, immunofluorescence, MLSMR starter and 10KST1 sets, primary screen (AID 487;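 active means visually confirmed hit in the image check and inhibition above 20%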;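 on inhibition: signal is fraction of cell area covered by stained E-selectin grains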;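 on nuclei count: 100% = median nuclei count of all wells on the same plate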). To be noted: HUVEC TNFalpha-induced E-selectin immunofluorescence imaging, at 2 µM; inhibition: stronger effect = higher value; nuclei count: measured here: cell number, toxicity.
The nature of experiment [4]: Primary imaging screen for DUSP6 inhibitors that restore phospho-Erk in transfected HeLa cells, chemical complementation (AID 609;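 active means compounds giving at least 50% inhibition in the cell-based MKP-3 phosphatase rescue imaging test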;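 on inhibition: phospho-Erk level distribution per well compared with pooled transfected vehicle control wells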). To be noted: HeLa MKP-3 transfected, phospho-Erk imaging KS statistic, at 10 µM, cells stimulated with TPA for 15 min.
The target in experiment [5] is Dual specificity protein phosphatase 6 (Homo sapiens) (UniProt Q16828). Described as above. Particulars: HeLa MKP-3 transfected, phospho-Erk imaging KS statistic; at 10 µM; stronger effect = higher value; cells stimulated with TPA for 15 min.
Chain of Dual specificity protein phosphatase 6 (Homo sapiens) (Q16828 whole entry, looked up): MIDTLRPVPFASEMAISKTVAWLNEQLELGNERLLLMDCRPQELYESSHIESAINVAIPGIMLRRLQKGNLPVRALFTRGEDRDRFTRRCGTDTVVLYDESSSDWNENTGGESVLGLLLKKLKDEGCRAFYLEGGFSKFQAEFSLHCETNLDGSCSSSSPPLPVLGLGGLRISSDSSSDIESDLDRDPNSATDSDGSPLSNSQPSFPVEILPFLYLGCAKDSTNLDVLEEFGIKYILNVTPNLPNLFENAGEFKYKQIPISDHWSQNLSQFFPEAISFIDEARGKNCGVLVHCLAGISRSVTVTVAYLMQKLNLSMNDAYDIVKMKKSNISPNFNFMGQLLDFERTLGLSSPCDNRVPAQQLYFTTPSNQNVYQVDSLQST
Experiment [6] has as its target Voltage-gated potassium channel subunit beta-2 (Rattus norvegicus) (UniProt P62483). Kind of experiment: inhibitors of rat Kvbeta2 reductase activity – biochemical, NADPH fluorescence, primary screen (AID 622;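 active means fluorescence slope higher than the sample average by over 3 SD, cut at about -0.22 in these data, passing the limit was not always enough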;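 further: slope of raw intensity against log time taken from 70 to 1610 s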). Particulars: recombinant KvBeta, 4-cyanobenzaldehyde reduction, at 10 µM, stronger effect = higher value.
For experiment [7] the target is unchanged. In words: enhancers of rat Kvbeta2 NADPH turnover – biochemical, NADPH fluorescence, primary screen (AID 623;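 active means NADPH fluorescence slope more negative than the mean of all samples by about 3 SD, 99.7% confidence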;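 further: fluorescence intensity change per second fitted from 20 to 320 s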). To be noted: Recombinant KvBeta, NADPH fluorescence decrease slope, 10 min; at 10 µM; stronger effect = lower value.
Experiment [8] has as its target Alpha-2C adrenergic receptor (Homo sapiens) (UniProt P18825). Kind of experiment: compounds altering alpha2C-coupled GIRK flux – cell-based, HEK293 alpha2C/GIRK1/2, thallium flux, primary screen (AID 624;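 active means fluorescence slope after compound addition differing from the mean of all screened samples at 99.7% confidence, in either direction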;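 further: slope of fluorescence ratio to pre-addition baseline per second over 15 to 24 s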). To be noted: thallium flux BTC fluorescence, at 10 µM, actives lie on both sides.
Experiment [9] deals with Muscarinic acetylcholine receptor M4 (Homo sapiens) (UniProt P08173). Kind of experiment: M4-linked GIRK flux change, two-sided – cell-based, HEK293 M4/GIRK, thallium flux, BTC-AM, M4 allosteric agonist project, primary screen (AID 625;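 active means fluorescence slope after compound addition differing from the mean of all tested samples at 99.7% confidence, mostly higher but some lower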;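 further: thallium influx through GIRK channels coupled to M4 in HEK293 cells with BTC-AM dye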). Particulars: at 10 µM, actives lie on both sides.
Chain of Muscarinic acetylcholine receptor M4 (Homo sapiens) (P08173 whole entry, looked up): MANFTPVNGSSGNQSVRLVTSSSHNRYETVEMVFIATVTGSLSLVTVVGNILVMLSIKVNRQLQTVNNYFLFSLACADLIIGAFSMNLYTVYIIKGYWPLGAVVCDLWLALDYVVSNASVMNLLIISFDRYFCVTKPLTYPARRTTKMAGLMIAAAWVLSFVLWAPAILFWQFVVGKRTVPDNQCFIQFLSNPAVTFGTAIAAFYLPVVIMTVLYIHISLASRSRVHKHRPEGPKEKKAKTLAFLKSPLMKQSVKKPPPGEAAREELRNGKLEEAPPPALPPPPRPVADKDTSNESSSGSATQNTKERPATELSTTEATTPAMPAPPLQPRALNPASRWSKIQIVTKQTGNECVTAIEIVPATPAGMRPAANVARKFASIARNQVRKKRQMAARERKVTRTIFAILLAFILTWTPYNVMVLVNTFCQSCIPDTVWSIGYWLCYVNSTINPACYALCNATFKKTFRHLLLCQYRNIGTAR
Experiment [10] can be described thus: inhibitors of larval lipid processing in zebrafish, primary screen, whole organism, PED6 fluorescence, gall bladder and intestine (AID 686;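 active means a full or partial loss of lipid-probe fluorescence in the fish gall bladder, intestine or both, judged by eye; inactive means no fluorescence loss, or compound toxic to the fish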;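 further: larvae 5 to 7 days old with five fish per well; signal comes from phospholipase A2 cleavage of quenched PED6 carried via bile; overnight exposure to compound and PED6 before scoring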). Particulars: Zebrafish larvae PED6 lipid processing, fluorescence scoring; screened at 20 µM (by protocol).
Experiment [11] can be described thus: loss of swimming-algae plug formation – whole organism, Chlamydomonas reinhardtii, WT vs cilia-less mutant, absorbance, 96-well, primary screen (AID 463189).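 Further: 0% = wild type cc124 cells in DMSO and 100% = ciliumless bld1 mutant cells.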 To be noted: Chlamydomonas reinhardtii gravitaxis, OD600 absorbance, 2 days; at 10 µM; stronger effect = higher value.
A short description of experiment [12]: blockers of RIG-like receptor reporter activation – cell-based, Sendai virus stimulus, luciferase, 10K MLSCN set, TLR/RLR signaling modifier project, primary screen (AID 602276;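 active means inhibition at or above 50% at 10 µM; inactive means inhibition below 50%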;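 further: firefly luciferase from ISG56 promoter only with Renilla not read in this screen; 0% = Sendai virus plus DMSO and 100% = medium plus DMSO without virus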). To be noted: HEK293 RL24 IRF3 luciferase reporter, at 10 µM, stronger effect = higher value.
Experiment [13] is described as follows: TLR3 IRF3 reporter activation blockers – cell-based, poly I:C stimulus, luciferase, 10K MLSCN set, primary screen (AID 602277;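 active means inhibition of the reporter signal at or above 50%; inactive means inhibition below 50%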). Particulars: HEK293-TLR3 RL24 IRF3 luciferase reporter, at 10 µM, stronger effect = higher value. For orientation: A reporter such as luciferase makes a cellular process visible.
[14] abbreviates: measured here: cell density z-score.
[15] abbreviates: measured here: nuclear c-Myc green intensity z-score.
The mark [16] stands for this setting: measured here: nuclear pErk red intensity z-score, stronger effect = higher value.

Several values for one entry are separate records, joined by “and”; a condition that tells them apart may be missing. Identical values can stand only once. Activity calls are given as the source filed them.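 How the source made its calls, unless noted: active means inhibition at or above 50% relative to wild type and mutant plate controls; inactive means inhibition below 50%.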

Chain of Alpha-2C adrenergic receptor (Homo sapiens) (P18825 whole entry, looked up): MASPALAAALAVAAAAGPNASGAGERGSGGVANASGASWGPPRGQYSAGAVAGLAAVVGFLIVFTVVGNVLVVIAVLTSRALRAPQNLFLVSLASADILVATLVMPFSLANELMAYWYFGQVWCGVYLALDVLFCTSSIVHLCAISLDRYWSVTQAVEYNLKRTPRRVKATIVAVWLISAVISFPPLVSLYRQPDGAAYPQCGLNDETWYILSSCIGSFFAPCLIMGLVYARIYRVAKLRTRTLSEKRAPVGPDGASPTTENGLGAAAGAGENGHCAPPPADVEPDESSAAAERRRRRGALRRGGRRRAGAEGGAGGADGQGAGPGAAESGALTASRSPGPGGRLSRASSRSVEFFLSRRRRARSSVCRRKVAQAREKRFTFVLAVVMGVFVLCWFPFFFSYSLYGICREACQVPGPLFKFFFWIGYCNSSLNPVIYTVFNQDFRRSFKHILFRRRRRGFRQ
Chain of Voltage-gated potassium channel subunit beta-2 (Rattus norvegicus) (P62483 whole entry, looked up): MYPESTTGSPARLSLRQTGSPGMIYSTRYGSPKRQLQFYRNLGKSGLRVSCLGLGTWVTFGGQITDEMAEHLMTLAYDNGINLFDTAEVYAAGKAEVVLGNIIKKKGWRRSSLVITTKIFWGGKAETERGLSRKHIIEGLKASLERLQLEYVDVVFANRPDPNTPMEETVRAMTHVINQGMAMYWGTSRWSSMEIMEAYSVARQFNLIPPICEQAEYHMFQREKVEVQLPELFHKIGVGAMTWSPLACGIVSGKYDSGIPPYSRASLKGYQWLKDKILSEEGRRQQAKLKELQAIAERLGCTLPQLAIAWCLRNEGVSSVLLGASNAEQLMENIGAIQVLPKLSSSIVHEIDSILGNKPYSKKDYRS

As usually defined, the inhibition is the change of the read-out against control, counted positive when it falls. Take `CN1CCN2c3ccccc3Cc3ccccc3C2C1` (stereo not given): the cell count in experiment [1] came to 620. In addition, the inhibition in [1] is 1.5% (inactive); in experiment [3], -52% (inactive); in experiment [5] it was 19.2% (inactive); in experiment [11], 15.2% (inactive) and 10.4% (inactive); in experiment [12], 12.6% (inactive); in experiment [13] it was 45.7% (inactive). For the same molecule, the inhibition of aggregation in [2] is 11.1% (inactive). The nuclei count was 113% in [2] and 117% in experiment [3]. Further, the z-score in experiment [4] (setting [14]) was -0.186; in experiment [4] (setting [15]), -0.363; in experiment [4] (setting [16]), -0.896. The fluorescence slope in experiment [6] is -0.574 (inactive); in experiment [9], 0.0128 (active). Besides, the NADPH fluorescence slope in experiment [7] is -3.8e-05 (inactive). The slope in experiment [8] was 0.0196 (active). Besides, the molecule was called inactive in experiment [10].
As to `COc1ccc(C2/C(=C(/O)c3cnn(-c4ccccc4)c3C)C(=O)C(=O)N2CCN(C)C)cc1OC` (stereo not given), in [1], the cell count was 517. In addition, the inhibition in experiment [1] is -9.1% (inactive); in experiment [3] it was -17.7% (inactive); in experiment [5], -6.86% (inactive); in experiment [11], -4.78% (inactive); in [12] it was 2.76% (inactive); in [13], 15.6% (inactive). Further, in [2], the inhibition of aggregation is 16% (inactive). Further, the figures for the nuclei count in [2] and in [3] were 72.6% and 125%, respectively. The results for the z-score in [4] (setting [14]), in experiment [4] (setting [15]) and in [4] (setting [16]) were -1.21, 1.21 and 1.2, respectively. For the same molecule, the results for the fluorescence slope in [6] and in [9] were -0.428 (inactive) and 0.00527 (inactive), respectively. Also, the NADPH fluorescence slope in experiment [7] was -0.000117 (inactive). The slope in experiment [8] was 0.00586 (inactive). Moreover, in [10], the molecule was called inactive.
With `Cc1cc(N2C(=O)C(=O)/C(=C(/O)c3ccc(F)cc3)C2c2ccc(F)cc2)no1` (stereo not given), in experiment [1], the cell count stood at 430. The inhibition in experiment [1] is -7.1% (inactive); in [3], -108% (inactive); in experiment [5] it was 1.04% (inactive); in experiment [11], 0.694% (inactive); in experiment [12], 14.8% (inactive); in experiment [13] it was 7.49% (inactive). In addition, the inhibition of aggregation in experiment [2] was 10.1% (inactive). Besides, the values for the nuclei count in experiment [2] and in [3] were 60.9% and 122%, respectively. In addition, the z-score is -1.41 in experiment [4] (setting [14]), 1.25 in experiment [4] (setting [15]) and 1.07 in [4] (setting [16]). Further, the fluorescence slope was -0.407 (inactive) in experiment [6] and 0.0056 (inactive) in experiment [9]. For the same molecule, the NADPH fluorescence slope in [7] was -3.1e-05 (inactive). Further, the slope in experiment [8] was 0.00571 (inactive). Further, the result in [10] was inactive.
With `O=C(NCC(F)(F)F)N1CCOCC1`, the cell count in experiment [1] was determined as 663. The inhibition in experiment [1] was 11.2% (inactive); in [3] it was -23.9% (inactive); in [5], -13.3% (inactive); in experiment [11], 33.2% (inactive); in [12], 9.24% (inactive); in [13], 15.3% (inactive). Moreover, the inhibition of aggregation in [2] was 14.7% (inactive). Also, the nuclei count in [2] came out at 106%; in experiment [3], 102%. Also, the z-score in experiment [4] (setting [14]) is 0.272; in experiment [4] (setting [15]), 0.0222; in experiment [4] (setting [16]), 0.9. The figures for the fluorescence slope in [6] and in [9] were -0.508 (inactive) and 0.00517 (inactive), respectively. Moreover, in [7], the NADPH fluorescence slope is -3.8e-05 (inactive). In addition, the slope in experiment [8] is 0.0049 (inactive). Also, the result in experiment [10] was inactive.
`COc1ccc(/C(O)=C2\C(=O)C(=O)N(c3cc(C)on3)C2c2ccccc2OC)cc1` (stereo not given): the cell count in experiment [1] is 515. Further, the inhibition was -2.7% (inactive) in [1]; -21.7% (inactive) in experiment [3]; 19.4% (inactive) in experiment [5]; -3.34% (inactive) in [11]; 8.52% (inactive) in [12]; -5.11% (inactive) in experiment [13]. For the same molecule, the inhibition of aggregation in experiment [2] is -8.1% (inactive). Moreover, the nuclei count was 103% in experiment [2] and 101% in experiment [3]. Moreover, the z-score in experiment [4] (setting [14]) was 1.8; in [4] (setting [15]), 0.145; in experiment [4] (setting [16]) it was -0.473. Also, the figures for the fluorescence slope in [6] and in experiment [9] were -0.469 (inactive) and 0.0068 (inactive), respectively. In [7], the NADPH fluorescence slope is -6.5e-05 (inactive). Moreover, in experiment [8], the slope is 0.00564 (inactive). In addition, the outcome in experiment [10] was inactive.

The record behind these values is PubChem BioAssay.
